The source of these data is PubChem BioAssay (Tox21).

Molecules are shown by their SMILES. Several values for one entry are separate records, joined by “and”; a condition that tells them apart may be missing. Equal values may be shown once. Results filed as inconclusive are left out. Activity calls are given as the source filed them. Unless noted, calls follow the shape of the dose curve; as a rule, active = well fitted curve in the direction sought with a large enough effect in the repeat runs; inconclusive = weak or mixed curves; inactive = no such curve, though single readings can be large; an effect the other way counts as inactive or inconclusive.

A short description of test [1]: qHTS assay for small molecule agonists of the p53 signaling pathway (AID 651631; calls by dose curve; also: nearly all actives have a fitted effect of over 15% in size; also: potency is read from the fitted curve at half-maximal effect). In a few lines:
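Read-out is beta-lactamase FRET fluorescence measured 2 h after substrate addition at room temperature, in HCT-116 cells with a p53 response element-driven reporter exposed to compounds for 16 h at 37 °C.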
A general note: Quantitative high-throughput screening tests each substance at several concentrations.

The next test has as its target Aromatase (Homo sapiens) (UniProt P11511). Nature of the test: qHTS assay to identify aromatase inhibitors (AID 743083). Also: nearly all actives have a fitted effect of over 55% in size. Also: potency is read from the fitted curve at half-maximal effect.
The target of test [2] is Aryl hydrocarbon receptor (Homo sapiens) (UniProt P35869). Nature of the test: qHTS assay to identify small molecule that activate the aryl hydrocarbon receptor (AhR) signaling pathway (AID 743085). Also: nearly all actives have a fitted effect of over 15% in size. Also: potency is read from the fitted curve at half-maximal effect.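 As to activation: HG2L7.5c1 human HepG2 liver cells with stably integrated DRE-driven firefly reporter; series mostly up to about 70 µM.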 In a few lines: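 Cell line HG2L7.5c1 (human hepatoma, 20× DRE-luc). Plated, 5 h 37C, compound/DMSO added, 24 h 37C. CellTiter-Fluor 30 min 37C → fluorescence; then ONE-Glo 30 min RT → luminescence.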

The nature of test [3]: qHTS assay to identify small molecule antagonists of the retinoic acid receptor (RAR) signaling pathway (AID 1159552; also: nearly all actives have a fitted effect of over 50% in size; also: potency is read from the fitted curve at half-maximal effect). In a few lines:
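Cells of the C3RL4 line were seeded, incubated overnight, then dosed with compounds in DMSO followed immediately by retinol (1 uM final). Six hours later luciferase detection reagent went in; signal was measured after 30 min at RT.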

Test [4] in a line: Caspase-3/7 induction in HepG2 cells by small molecules, qHTS assay (AID 1346978). Also: nearly all actives have a fitted effect of over 15% in size. Also: potency is read from the fitted curve at half-maximal effect. In a few lines: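 Wild-type HepG2 cells, 2,000/well, settled 5 hr at 37 C and 5% CO2, then compound-treated for 17 hr; caspase-3/7 activity read by luminescent Caspase-Glo 3/7 after 30 min at room temperature.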
Test [5] has as its target Acetylcholinesterase (Homo sapiens) (UniProt P22303). Nature of the test: Acetylcholinesterase (AChE) small molecule antagonists: colormetric cell-based qHTS assay (AID 1347395; calls by dose curve; also: nearly all actives have a fitted effect of over 30% in size). The essentials:
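Colorimetric read-out: DTNB detects thiocholine released when cellular AChE in SH-SY5Y cells hydrolyses acetylthiocholine. Cells attached overnight, received compound for 30 min at 37 C, then substrate mix for 90 min at 37 C.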

Test [6] has the same target. Nature of the test: Acetylcholinesterase (AChE) small molecule antagonists: fluorescence cell-based qHTS assay (AID 1347398; calls by dose curve; also: nearly all actives have a fitted effect of over 50% in size). The conditions noted are these: Potency: AChE activity; outcome: AChE activity. The essentials:
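SH-SY5Y cells (2000/well), attached overnight, incubated with compound 30 min at 37 C. Acetylthiocholine plus Thiolite Green then added for 40 min at room temperature. Thiocholine fluorescence (Ex/Em 490/520 nm) reports cellular AChE activity.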

The target is the same in test [7]. Nature of the test: Acetylcholinesterase (AChE) small molecule antagonists: enzyme-based qHTS assay with human liver microsomes (AID 1347399; calls by dose curve; also: nearly all actives have a fitted effect of over 60% in size). To be noted: Potency: qHTS inhibition; outcome: qHTS inhibition. The essentials:
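Recombinant human AChE (50 mU/mL in the enzyme mix) and human liver microsomes (0.25 mg/mL final) were preincubated with compound and NADPH (0.25 mg/mL final) for 30 min at 37 C. Acetylthiocholine/DTNB was then added; thiocholine was read colorimetrically after 10 min at room temperature.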

Test [8] shares this target. Briefly: Acetylcholinesterase (AChE) small molecule antagonists: enzyme-based qHTS assay (AID 1347397; calls by dose curve; also: nearly all actives have a fitted effect of over 55% in size). To be noted: Potency: AChE enzyme activity inhibition; outcome: AChE enzyme activity inhibition. The essentials: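 Recombinant human AChE (50 mU/mL) preincubated with compound 30 min at room temperature; acetylthiocholine plus DTNB then added, and thiocholine formation read colorimetrically after 10 min at room temperature. DMSO served as vehicle control.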

Test [9] in a line: qHTS assay to identify small molecule antagonists of the estrogen related receptor (ERR) signaling pathway - cell viability counter screen (AID 1224818).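 Also: series mostly up to about 46 µM; viability measured after 17.5 h of compound exposure.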 The essentials: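 In the same ERR cell assay, compound-treated wells (17.5 h, 37 C) were multiplexed with a fluorogenic viability reagent, CellTiter-Fluor, read after 30 min to flag cytotoxic substances.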
Test [10] can be described thus: qHTS assay to identify small molecule antagonists of the estrogen related receptor (ERR) signaling pathway (AID 1224819;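 also: luminescence from an ERR-driven luciferase reporter measured with One-Glo reagent; series mostly up to about 46 µM; nearly all actives have a fitted effect of over 50% in size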). The essentials: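 qHTS in ERR cells, 2,000/well, 1536 format. Cpd (DMSO) added after 6 h settle, 18 h 37 C. One-Glo luminescence, 30 min RT.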
The nature of test [11]: qHTS assay to identify small molecule agonists of the estrogen related receptor (ERR) signaling pathway (AID 1224820). Also: potency is read from the fitted curve at half-maximal effect. The essentials: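 Cells: ERR line from NTP, 2,000/well. Pre-incubation 6 h, 37 C/5% CO2. Compound (DMSO) pin transfer, 18 h 37 C. One-Glo, 30 min RT, luminescence.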
In test [12] the test system is estrogen-related receptor alpha (ERRalpha) with PGC-1alpha coactivator, human. Nature of the test: qHTS assay to identify small molecule antagonists of the estrogen related receptor signaling pathway with the pleiotropic PPARgamma coactivator (PGC) (AID 1224821; calls by dose curve;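 also: series mostly up to about 46 µM; lower luminescence signal means antagonism of PGC/ERR signalling; nearly all actives have a fitted effect of over 50% in size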). The essentials: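 Luminescent read-out (One-Glo, 30 min at room temperature) following 18 h treatment of PGC/ERR cells at 37 C with compounds delivered in DMSO. Cells had settled 6 h at 37 C/5% CO2 before dosing.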

A short description of test [13]: qHTS assay to identify small molecule antagonists of the estrogen related receptor signaling pathway with the pleiotropic PPARgamma coactivator (PGC) cell viability counter screen (AID 1224822; also: series mostly up to about 46 µM). In a few lines:
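Compounds in DMSO, with positive and negative controls, were applied to PGC/ERR cells (2,000/well) and left 17.5 h at 37 C before CellTiter-Fluor detection.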

Test [14] in a line: qHTS assay to identify small molecule agonists of H2AX (AID 1224845; active = well fitted activation curve with a large enough effect in the signal ratio in the repeat runs, not every such curve was filed as active; the % refers to the signal ratio; also: potency is read from the fitted curve at half-maximal effect). The essentials: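 Wild-type CHO-K1 cells, plated overnight, exposed 3hr at 37C to 15 concentrations (0.76% DMSO final). Lysed, then HTRF anti-pH2AX (S139) cryptate and anti-H2AX-d2 antibodies, 24 hr room temperature; 665/620 nm emission read.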
Test [15] is described as follows: qHTS assay to identify small molecule HDAC inhibitors (AID 1259364).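 Also: wild-type HCT-116 cells with endogenous class I/II HDAC activity; top concentration of the series differs between compounds; nearly all actives have a fitted effect of over 45% in size.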 In a few lines:
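Relative class I and II HDAC activity is taken from the luminogenic signal in HCT-116 cells, with compound exposure 2 hr and reagent development 30 min at room temperature.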

Test [16] in a line: qHTS assay to identify small molecule agonists of the sonic hedgehog signaling (Shh) pathway (AID 1259368; calls by dose curve;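 also: NIH/3T3-derived 3T3Gli1-Luc cells carrying a stable Gli1-driven firefly luciferase reporter; series mostly up to about 92 µM; nearly all actives have a fitted effect of over 15% in size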). In a few lines: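 Mouse fibroblast (NIH/3T3) reporter cells with stably integrated Gli1-Luc were treated 24 hr with compound; firefly luciferase luminescence served as the read-out.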
Test [17] is described as follows: qHTS assay to identify small molecule agonists of the estrogen related receptor signaling pathway with the pleiotropic PPARgamma coactivator (PGC) (AID 1224823). The essentials: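 Steps: plate PGC/ERR cells at 2,000 cells/well; incubate 6 h, 37 C/5% CO2; pin-transfer compounds (DMSO); incubate 18 h, 37 C; add One-Glo; 30 min RT; read luminescence.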

Aryl hydrocarbon receptor (Homo sapiens), sequence (P35869 whole entry, looked up): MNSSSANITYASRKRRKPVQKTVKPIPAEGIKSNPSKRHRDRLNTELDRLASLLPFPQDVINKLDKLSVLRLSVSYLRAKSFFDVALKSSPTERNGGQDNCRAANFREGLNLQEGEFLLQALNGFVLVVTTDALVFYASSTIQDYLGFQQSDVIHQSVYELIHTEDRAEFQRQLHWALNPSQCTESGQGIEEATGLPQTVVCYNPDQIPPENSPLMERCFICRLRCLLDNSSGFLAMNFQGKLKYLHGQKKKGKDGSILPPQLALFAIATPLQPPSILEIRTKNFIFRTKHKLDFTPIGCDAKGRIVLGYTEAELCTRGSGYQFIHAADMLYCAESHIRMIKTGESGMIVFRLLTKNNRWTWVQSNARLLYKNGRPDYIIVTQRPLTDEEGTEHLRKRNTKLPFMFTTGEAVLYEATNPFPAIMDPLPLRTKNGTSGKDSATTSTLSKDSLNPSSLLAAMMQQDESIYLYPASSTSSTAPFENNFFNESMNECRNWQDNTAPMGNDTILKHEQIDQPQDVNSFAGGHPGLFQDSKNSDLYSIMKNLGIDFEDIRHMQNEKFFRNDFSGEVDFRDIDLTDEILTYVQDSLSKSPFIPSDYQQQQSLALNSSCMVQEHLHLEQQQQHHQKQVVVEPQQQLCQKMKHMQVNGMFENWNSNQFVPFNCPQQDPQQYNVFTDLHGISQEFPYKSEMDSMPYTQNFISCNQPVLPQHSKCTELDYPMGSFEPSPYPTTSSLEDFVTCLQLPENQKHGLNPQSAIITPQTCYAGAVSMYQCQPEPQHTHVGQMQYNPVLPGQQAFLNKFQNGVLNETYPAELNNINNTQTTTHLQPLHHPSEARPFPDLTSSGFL
Acetylcholinesterase (Homo sapiens), sequence (P22303 whole entry, looked up): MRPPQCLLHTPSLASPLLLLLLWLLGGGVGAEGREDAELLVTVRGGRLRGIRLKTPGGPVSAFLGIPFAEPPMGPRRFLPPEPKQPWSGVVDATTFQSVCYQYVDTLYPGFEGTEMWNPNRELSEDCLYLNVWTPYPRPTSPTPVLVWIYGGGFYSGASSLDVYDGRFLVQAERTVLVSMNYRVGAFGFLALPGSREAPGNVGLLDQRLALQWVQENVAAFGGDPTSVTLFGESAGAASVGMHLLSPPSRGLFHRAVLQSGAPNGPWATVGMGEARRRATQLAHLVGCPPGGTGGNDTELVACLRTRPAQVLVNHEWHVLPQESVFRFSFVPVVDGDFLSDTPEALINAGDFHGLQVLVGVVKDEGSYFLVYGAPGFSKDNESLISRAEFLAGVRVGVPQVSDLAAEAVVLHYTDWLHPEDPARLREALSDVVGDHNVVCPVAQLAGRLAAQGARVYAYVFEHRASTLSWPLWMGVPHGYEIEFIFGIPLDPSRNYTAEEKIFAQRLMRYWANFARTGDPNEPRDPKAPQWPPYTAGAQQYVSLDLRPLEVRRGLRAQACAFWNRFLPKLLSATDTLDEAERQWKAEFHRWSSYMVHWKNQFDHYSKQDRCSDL
Aromatase (Homo sapiens), sequence (P11511 whole entry, looked up): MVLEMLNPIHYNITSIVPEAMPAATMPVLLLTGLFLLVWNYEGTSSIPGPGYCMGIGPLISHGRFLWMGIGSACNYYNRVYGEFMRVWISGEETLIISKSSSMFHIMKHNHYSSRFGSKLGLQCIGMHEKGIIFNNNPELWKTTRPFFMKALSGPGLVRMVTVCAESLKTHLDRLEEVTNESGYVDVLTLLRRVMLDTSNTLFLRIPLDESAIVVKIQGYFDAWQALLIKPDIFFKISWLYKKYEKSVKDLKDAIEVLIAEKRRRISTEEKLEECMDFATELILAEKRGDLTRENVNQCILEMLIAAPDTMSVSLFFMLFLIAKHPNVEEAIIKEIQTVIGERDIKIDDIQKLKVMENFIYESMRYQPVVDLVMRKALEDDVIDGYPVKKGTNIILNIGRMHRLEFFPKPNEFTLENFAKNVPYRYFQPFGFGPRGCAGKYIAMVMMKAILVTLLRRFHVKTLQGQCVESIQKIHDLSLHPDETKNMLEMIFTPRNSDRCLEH

`Brc1c2ccccc2cc2ccccc12`: in test [1], the Potency was 61.8 µM (active). Moreover, the Potency entry (with Aromatase (Homo sapiens); in [2]; in test [3]; in test [4]; in [5]; in test [6]) was “inactive” in each case. For the same compound, the Potency result in test [7] is “inactive”.

As to `Nc1cccc([N+](=O)[O-])c1`, the Potency result (in the test with Aromatase (Homo sapiens); in test [3]; in test [5]; in [8]; in [6]; in [7]) was “inactive” each time.

For the compound `C#CCOC(=O)C1=CCCN(C)C1`, the Potency entry in test [9], in [10], in test [12] and in [13] was “inactive” each time. Also, in test [11], the Potency was 22 µM (active).

On to `CCOC(=O)C(O)(c1ccc(Cl)cc1)c1ccc(Cl)cc1`, for which the Potency is 27.6 µM (active) in test [1]; 4.37 µM (active) and 30.6 µM (active) with Aromatase (Homo sapiens); 24.6 µM (active) in [2]; 30.9 µM (active) and 30.6 µM (active) in [3]; 90.7 µM (active) and 89.8 µM (active) in [14]. Further, the result in test [15] and in test [16] was inactive. The Potency entry in test [5], in [8], in test [6] and in [7] was “inactive” each time.

Regarding `Cc1ccc(N)c([N+](=O)[O-])c1`, the Potency result (with Aromatase (Homo sapiens); in [2]; in [3]; in test [5]; in test [8]; in [6]) was “inactive” throughout. Besides, the Potency entry in test [7] was “inactive”.

`C[C@@]12C(=O)OC(=O)[C@]1(C)C1CCC2O1`: the Potency was 1.6 µM (active) in [1]; 3.59 µM (active) in the test with Aromatase (Homo sapiens); 5.31 µM (active) in test [3]; 22 µM (active) in test [14]; 0.376 µM (active) in test [4]. Also, the Potency result in test [2], in [5], in test [8], in test [6] and in [7] was “inactive” in each case.

Take `Oc1cc(Cl)cc(Cl)c1Cl`: the Potency in test [2] is 24.9 µM (active); in [3], 62.6 µM (active). Also, the Potency result in [4], in test [5], in test [8], in test [6] and in [7] was “inactive” in each case.

As for `Nc1cccc(C(F)(F)F)c1`, the Potency result (in test [1]; with Aromatase (Homo sapiens); in test [2]; in test [3]; in test [5]; in [8]) was “inactive” throughout. Moreover, the Potency entry in [6] and in test [7] was “inactive” each time.

As for `Oc1c(Cl)ccc(Cl)c1Cl`, the Potency result (with Aromatase (Homo sapiens); in test [2]; in test [3]; in test [4]; in test [5]; in test [8]) was “inactive” throughout. The Potency result in test [6] and in [7] was “inactive” each time.

As to `CCCN(CCC)[C@H]1CCc2c(F)ccc(O)c2C1`, the Potency entry in test [9], in [10], in test [11], in test [12], in test [13] and in [17] was “inactive” throughout.

Take `N[C@@H](Cn1oc(=O)[nH]c1=O)C(=O)O`: the Potency result in test [9], in test [10], in test [11], in [12], in [13] and in [17] was “inactive” each time.

Consider `N=C(N)c1ccc(CS(=O)(=O)F)cc1`, for which the Potency entry in test [9], in test [10], in [11], in test [12], in test [13] and in [17] was “inactive” in each case.

For the compound `Cn1cnc(CCN)c1`, the Potency result in test [9], in [10], in [11], in [12], in test [13] and in test [17] was “inactive” throughout.

Consider `CCCN(CCC)C1Cc2cc(OC)c(OC)cc2C1`, for which the Potency result in [9], in test [10], in test [11], in test [12], in test [13] and in test [17] was “inactive” throughout.

For the compound `CC1=NN=C(c2ccc(N)cc2)c2cc3c(cc2C1)OCO3`, the Potency result in [9], in test [10], in test [11], in test [12], in test [13] and in [17] was “inactive” throughout.
